In ChEMBL document CHEMBL3433997, “St. Jude Leishmania screening dataset” (2016):

What follows are compounds tested against Hexose transporter 1 (Plasmodium falciparum) (UniProt O97467) (assay: ST_JUDE_LEISH: Cytotoxicity at 2uM final concentration against transgenic Leishmania Mexicana promastigotes LmPfHT that are glucose transport deficient and complemented with the Plasmodium falciparum hexose transporter. Activity is measured by DNA content using SYBR green in vitro).
Format: functional

SMILES	inhibition
COC(=O)c1cccc(NC(=O)NC2CCN(c3ccnc(Nc4ccc(OC)cc4)n3)C2)c1 (stereo not drawn)	0.86%
O=C(Nc1nc(-c2ccccn2)cs1)c1ccc(Br)s1	4.54%
Cc1cccc2nc(-c3cccc(-c4ccc(NC(=O)NCc5cccc(F)c5)cc4)c3)[nH]c12	1.21%
Cc1nc(C(C)Nc2nncc(-c3ccc(Cl)cc3)n2)cs1 (stereo not drawn)	0.17%
CC(NC(=O)NC1CCC(CCN2CCCc3ccccc32)CC1)c1cccc2ccccc12 (stereo not drawn)	1.8%
N=C(N)c1ccc(C(=O)Nc2cccc(C(=N)N)c2)cc1	0.84%
N#Cc1ccc(-c2ccc(C(=O)NCCCCN3CCC(n4cnc5ccccc54)CC3)cc2)cc1	3.72%
Fc1cccc(COc2ccc(Nc3ncnc4sc(C#CC5CCCCN5)cc34)cc2Cl)c1 (stereo not drawn)	1.13%
COc1ccc(-c2cccc(NC(=O)c3cccc(C#N)c3)c2)cc1CN1CCCC1	15.9%
Oc1ccc2[nH]c(-c3ccc(F)cc3F)nc2c1CN1CCC(O)(c2ccccc2)CC1	-0.92%
Cc1[nH]c2ccc(O)cc2c1C1CCN(CCCCCNC(=O)/C=C/c2ccc(Cl)c(Cl)c2)CC1	0.7%
Cn1cccc1C(=O)Nc1cccc(-c2nn3ccccc3c2-c2ccnc(Nc3ccc4c(c3)OCCO4)n2)c1	9.05%
COc1ccccc1CNc1ccnc(N2CC(Oc3ccc(F)cc3)C2)n1	0.57%
COc1cc(C=Cc2ccc3ccccc3n2)cc(Br)c1OCC(=O)N(C)C	-1.14%
Cc1cccc2nc(-c3cccc(-c4ccc(NC(=O)CN5CCOCC5)cc4)c3)[nH]c12	4.5%
CCOc1ccc2nc3cc([N+](=O)[O-])ccc3c(N)c2c1	7.59%
CCN(CCCN1CCCCC1)c1cc(C)nc(Nc2ccc(OC)cc2)n1	-1.06%
COc1cc2ccccc2c(OC)c1CNCCCCCCNCc1c(OC)cc2ccccc2c1OC	7.88%
COc1ccc2nc3cc(Cl)ccc3c(NCCCN3CCNCC3)c2c1	3.25%
O=C(Nc1ccc2ccccc2c1)N(CCCn1ccnc1)Cc1csc(-c2ccc(CNCc3ccccc3)cc2)n1	0.41%

SMILES	inhibition
CCn1c(Cc2ccccc2)nnc1Sc1ccc([N+](=O)[O-])c(C#N)c1	6.38%
O=S(=O)(NCCN1CCCC1)c1ccc(-c2ccccc2CNC2Cc3ccccc3C2)cc1	67.7%
CS(=O)(=O)c1ccc2c(c1)CCN(CCC1CCC(NC(=O)C(=Cc3ccc(Cl)cc3Cl)c3ccc(-c4ccccc4)cc3)CC1)CC2 (stereo not drawn)	3.12%
Cc1ccc(NC(=S)N2CCCN(CCCCCNC(=O)/C=C/c3ccc(Cl)c(Cl)c3)CC2)cc1Cl	-1.02%
Cc1ccc(Nc2ccnc3ccc(C(F)(F)F)cc23)cc1O	3.33%
CN1CCCC1CCNCc1ccc(-c2ccc(CNCCc3ccccc3)cn2)cc1 (stereo not drawn)	2.41%
Cc1ccc2[nH]c(Nc3ccc(Nc4nc5cc(C)ccc5[nH]4)c(C)c3)nc2c1	2.18%
COc1ccc(S(=O)(=O)N2CCCc3ccc(Br)cc32)cc1N1CCN(C(=O)C(Cl)(Cl)Cl)CC1	2.99%
O=C(c1ccc(Cl)cc1)N1CCCC(C(=O)N(Cc2nnc(-c3ccccc3Cl)o2)C2CC2)C1 (stereo not drawn)	1.56%
CCCCCCN1CCC(NCc2cccc(-n3ccnc3)c2)CC1	7.03%
C[C@@H]1CC[C@H](NC(=O)[C@H](CC2CCCC2)NC(=O)N2CCNCC2)C(=O)CN1S(=O)(=O)c1ccccn1	0.17%
NC1CCN(Cc2cccc(-c3ccc(-c4nc5cc(C(F)(F)F)ccc5[nH]4)cc3)c2)C1 (stereo not drawn)	5.22%
COc1ccc(NC(=O)[C@H](Cc2ccccc2)Nc2cc(C)nc(Nc3ccccc3)n2)cc1	14.5%
c1ccc2c(c1)cc(CNCCCN1CCN(CCCNCc3cc4ccccc4c4ccccc34)CC1)c1ccccc12	0.84%
O=C(/C=C/c1ccc(Cl)c(Cl)c1)NCCCCCN1CCCN(C(=S)Nc2ccc(Cl)cc2)CC1	1.56%
CCC1(CC)CN(c2ccccc2)c2ccc(O)cc2S(=O)(=O)C1CC(C)C (stereo not drawn)	0.32%
COc1ccc(Nc2ncc3c(-c4cccc(NC(=O)c5ccc(N)cc5)c4)c[nH]c3n2)cc1OC	8.84%
COC(=O)CCCCCOc1cc(Cc2cnc(N)nc2N)cc(OC)c1OC	-5.95%
O=C(NCCCCN1CCC(c2ccc3c(c2OCCCO)CCCC3)CC1)c1ccc(-c2ccc(C(F)(F)F)cc2)c(CO)c1	-0.59%

These compounds were tested against Glucose transporter (Leishmania mexicana) (UniProt O61059) (assay: ST_JUDE_LEISH: Cytotoxicity at 2uM final concentration against transgenic Leishmania Mexicana promastigotes LmGT2 that are glucose transport deficient and complemented with the L. Mexicana glucose transporter 2. Activity is measured by DNA content using SYBR green in vitro).
Format: functional

SMILES	inhibition
COC(=O)c1cccc(NC(=O)NC2CCN(c3ccnc(Nc4ccc(OC)cc4)n3)C2)c1 (stereo not drawn)	0.1%
O=C(Nc1nc(-c2ccccn2)cs1)c1ccc(Br)s1	0.61%
Cc1cccc2nc(-c3cccc(-c4ccc(NC(=O)NCc5cccc(F)c5)cc4)c3)[nH]c12	0.25%
Cc1nc(C(C)Nc2nncc(-c3ccc(Cl)cc3)n2)cs1 (stereo not drawn)	1.17%
CC(NC(=O)NC1CCC(CCN2CCCc3ccccc32)CC1)c1cccc2ccccc12 (stereo not drawn)	-1.84%
N=C(N)c1ccc(C(=O)Nc2cccc(C(=N)N)c2)cc1	-0.81%
N#Cc1ccc(-c2ccc(C(=O)NCCCCN3CCC(n4cnc5ccccc54)CC3)cc2)cc1	5.28%
Fc1cccc(COc2ccc(Nc3ncnc4sc(C#CC5CCCCN5)cc34)cc2Cl)c1 (stereo not drawn)	-0.16%
COc1ccc(-c2cccc(NC(=O)c3cccc(C#N)c3)c2)cc1CN1CCCC1	5.27%
Oc1ccc2[nH]c(-c3ccc(F)cc3F)nc2c1CN1CCC(O)(c2ccccc2)CC1	0.37%
Cc1[nH]c2ccc(O)cc2c1C1CCN(CCCCCNC(=O)/C=C/c2ccc(Cl)c(Cl)c2)CC1	0.96%
Cn1cccc1C(=O)Nc1cccc(-c2nn3ccccc3c2-c2ccnc(Nc3ccc4c(c3)OCCO4)n2)c1	-1.17%
COc1ccccc1CNc1ccnc(N2CC(Oc3ccc(F)cc3)C2)n1	-2.53%
COc1cc(C=Cc2ccc3ccccc3n2)cc(Br)c1OCC(=O)N(C)C	-0.95%
Cc1cccc2nc(-c3cccc(-c4ccc(NC(=O)CN5CCOCC5)cc4)c3)[nH]c12	2.97%
CCOc1ccc2nc3cc([N+](=O)[O-])ccc3c(N)c2c1	2.01%
CCN(CCCN1CCCCC1)c1cc(C)nc(Nc2ccc(OC)cc2)n1	-1.02%
COc1cc2ccccc2c(OC)c1CNCCCCCCNCc1c(OC)cc2ccccc2c1OC	12.4%
COc1ccc2nc3cc(Cl)ccc3c(NCCCN3CCNCC3)c2c1	2.39%
O=C(Nc1ccc2ccccc2c1)N(CCCn1ccnc1)Cc1csc(-c2ccc(CNCc3ccccc3)cc2)n1	1.63%

SMILES	inhibition
CCn1c(Cc2ccccc2)nnc1Sc1ccc([N+](=O)[O-])c(C#N)c1	3.87%
O=S(=O)(NCCN1CCCC1)c1ccc(-c2ccccc2CNC2Cc3ccccc3C2)cc1	50.5%
CS(=O)(=O)c1ccc2c(c1)CCN(CCC1CCC(NC(=O)C(=Cc3ccc(Cl)cc3Cl)c3ccc(-c4ccccc4)cc3)CC1)CC2 (stereo not drawn)	3.51%
Cc1ccc(NC(=S)N2CCCN(CCCCCNC(=O)/C=C/c3ccc(Cl)c(Cl)c3)CC2)cc1Cl	0.36%
Cc1ccc(Nc2ccnc3ccc(C(F)(F)F)cc23)cc1O	2.31%
CN1CCCC1CCNCc1ccc(-c2ccc(CNCCc3ccccc3)cn2)cc1 (stereo not drawn)	4.27%
Cc1ccc2[nH]c(Nc3ccc(Nc4nc5cc(C)ccc5[nH]4)c(C)c3)nc2c1	0.88%
COc1ccc(S(=O)(=O)N2CCCc3ccc(Br)cc32)cc1N1CCN(C(=O)C(Cl)(Cl)Cl)CC1	1.28%
O=C(c1ccc(Cl)cc1)N1CCCC(C(=O)N(Cc2nnc(-c3ccccc3Cl)o2)C2CC2)C1 (stereo not drawn)	-0.04%
CCCCCCN1CCC(NCc2cccc(-n3ccnc3)c2)CC1	9.81%
C[C@@H]1CC[C@H](NC(=O)[C@H](CC2CCCC2)NC(=O)N2CCNCC2)C(=O)CN1S(=O)(=O)c1ccccn1	-0.32%
NC1CCN(Cc2cccc(-c3ccc(-c4nc5cc(C(F)(F)F)ccc5[nH]4)cc3)c2)C1 (stereo not drawn)	2.71%
COc1ccc(NC(=O)[C@H](Cc2ccccc2)Nc2cc(C)nc(Nc3ccccc3)n2)cc1	10.4%
c1ccc2c(c1)cc(CNCCCN1CCN(CCCNCc3cc4ccccc4c4ccccc34)CC1)c1ccccc12	-0.41%
O=C(/C=C/c1ccc(Cl)c(Cl)c1)NCCCCCN1CCCN(C(=S)Nc2ccc(Cl)cc2)CC1	1.57%
CCC1(CC)CN(c2ccccc2)c2ccc(O)cc2S(=O)(=O)C1CC(C)C (stereo not drawn)	0.3%
COc1ccc(Nc2ncc3c(-c4cccc(NC(=O)c5ccc(N)cc5)c4)c[nH]c3n2)cc1OC	7.97%
COC(=O)CCCCCOc1cc(Cc2cnc(N)nc2N)cc(OC)c1OC	0.35%
O=C(NCCCCN1CCC(c2ccc3c(c2OCCCO)CCCC3)CC1)c1ccc(-c2ccc(C(F)(F)F)cc2)c(CO)c1	-0.61%
